Most compounds without a hit are left out; they make up all but 8.9% or so of the library.
MCF10A rereplic – induces DNA re-replication in MCF 10a normal breast cells | MCF 10A DNA re-replication, Hoechst nuclear intensity, 48 h | Potency, µM (highest dose often 46.1 µM), hits mostly activators | hit rate 2.9% among 350,000 | AID 624296; note: nearly all actives have a fitted effect of over 50% in size
SW480 rereplic – induces DNA re-replication in SW480 colon adenocarcinoma cells. hit rate 1.8% among 340,000. Potency, µM (highest dose often 46.1 µM), hits mostly activators. SW480 DNA re-replication, Hoechst DNA content imaging, 48 h; note: nearly all actives have a fitted effect of over 55% in size
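DNA re-replication was detected as more nuclei of elevated Hoechst intensity after 48 hr exposure to compound (23 nL pinned per well of 250 cells).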
D3 antag – antagonists of human D3 dopamine receptor | P35462 | D3R cells, DiscoveRx beta-arrestin luminescence, antagonist mode; stronger effect = lower value | max response, negative = inhibition, % | hit rate 2.5% among 360,000; in the data active = max response below about -50%; inconclusive = no clear call, values can overlap the other calls
Target sequence (P35462 whole entry, looked up): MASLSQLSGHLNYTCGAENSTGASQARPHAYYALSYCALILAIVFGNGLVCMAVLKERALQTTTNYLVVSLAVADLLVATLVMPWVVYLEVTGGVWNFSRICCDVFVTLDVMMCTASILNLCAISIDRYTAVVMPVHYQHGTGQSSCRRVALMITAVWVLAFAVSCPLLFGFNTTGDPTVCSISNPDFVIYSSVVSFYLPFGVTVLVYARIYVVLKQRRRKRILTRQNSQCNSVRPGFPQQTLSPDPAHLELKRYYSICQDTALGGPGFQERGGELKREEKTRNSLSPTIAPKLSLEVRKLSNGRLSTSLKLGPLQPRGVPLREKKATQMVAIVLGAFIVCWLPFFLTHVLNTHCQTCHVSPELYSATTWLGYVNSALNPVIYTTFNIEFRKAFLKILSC
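Cells expressing the human receptor were seeded at 1500 cells/well, incubated overnight at 37 degrees C in 5% CO2, then exposed to library compounds with dopamine controls for 90 minutes at 37 degrees C before luminescent detection.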
KB-3-1 tox – KB-3-1 parental cell cytotoxicity. KB-3-1 viability, CellTiter-Glo ATP luminescence, 72 h. Potency, µM (doses to about 46.1 µM), actives largely listed as cytotoxic. hit rate 1.4% among 400,000; note: nearly all actives have a fitted effect of over 60% in size
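Using CellTiter-Glo luminescence, growth of non-resistant KB-3-1 adenocarcinoma cells is assessed 72 h after pin-tool compound addition at 37 °C. Normalized responses across the concentration series yield fitted curves.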
DRD3 agonist – activates the human D3 dopamine receptor | hit rate 0.58% among 410,000 | max activation, % | P35462 | D3R DiscoveRx beta-arrestin cells, luminescence, 90 min; in the data active = max activation above about 30%
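Cells at 1500/well, incubated overnight, then treated with pinned compounds (dopamine as control) for 90 min at 37 degrees C. DiscoveRx reagent added for 30 - 60 minutes at room temperature; luminescence read.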
KB-V1 MDR tox – kills drug-selected multidrug resistant KB-V1 cells; AID 1347076; KB-V1 MDR cells viability, CellTiter-Glo, 72 h; Potency, µM (doses to about 46.1 µM), actives largely listed as cytotoxic; hit rate 3.4% among 400,000; note: nearly all actives have a fitted effect of over 60% in size
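Cells of the MDR subline KB-V1 are plated, dosed with compound at multiple concentrations, and incubated 72 h at 37 degrees C; CellTiter-Glo is then added and luminescence read after 10 min.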
Of the large screens only hits and unclear results are named; the others gave an inactive call; ! = not active in a repeat. Unless noted, calls come from the whole dose curve; as a rule, active = well fitted curve in the direction sought with a large enough effect; inconclusive = small, poorly fitted or top-dose-only effect, or another doubt; inactive = no such curve, though single readings can be large; an effect the other way counts as inactive or inconclusive.

O=C(O/N=C\c1ccc(N2CCCCC2)c([N+](=O)[O-])c1)c1cccc(Cl)c1	KB-3-1 tox inconclusive, KB-V1 MDR tox inconclusive
Cc1ccc(S(=O)(=O)Nc2ccc(O)c3ccccc23)c(C)c1	MCF10A rereplic 21µM, D3 antag -53
Cc1ccc2nc(-c3ccccn3)c(Nc3ccccc3C)n2c1	MCF10A rereplic inconclusive, SW480 rereplic 3.7µM, D3 antag -59, KB-3-1 tox inconclusive, KB-V1 MDR tox 0.73µM
CC1CCCN(CCCN2C(=O)C3C(C(=O)Nc4cccc(Cl)c4)C4C=CC3(O4)C2C(=O)NC2CCCCC2)C1 (centres undefined)	MCF10A rereplic inconclusive, SW480 rereplic inconclusive, KB-3-1 tox inconclusive
COc1ccc(NC(=O)CN(C)C(=O)/C=C/c2ccc(S(=O)(=O)N3CCCCCC3)cc2)cc1	MCF10A rereplic inconclusive, KB-3-1 tox inconclusive, KB-V1 MDR tox 20.6µM
CC(C)(C)OC(=O)NCc1ccc(CNC(=O)c2nc[nH]c2C(=O)N2CCN(C(=O)OC(C)(C)C)CC2)cc1	KB-3-1 tox inconclusive, DRD3 agonist 43.1
CCN1CCN(C(=O)c2ccc3c(=O)n(CCC4=CCCCC4)c(=O)[nH]c3c2)CC1	D3 antag -53.8, KB-V1 MDR tox inconclusive
COc1ccc2c(c1)c(C(=O)N/N=C/c1ccc(O)c(O)c1)c(C)n2C	none
CC(C)CC(NC(=O)C1CCCCC1)C(=O)Nc1cccc(C(F)(F)F)c1 (centres undefined)	none (no result: MCF10A rereplic, SW480 rereplic, D3 antag)
CCOC(=O)c1c(NC(=O)CC(C)C)sc(C(C)=O)c1C	none
O=C(NCC(c1cccs1)N1CCOCC1)c1ccc(OCc2ccccc2)cc1 (centres undefined)	none
Cc1ccc(CN2C(=O)N(c3ccc(F)cc3)C(=O)C2CC(=O)Nc2ccc(Cl)cc2)cc1 (centres undefined)	none (no result: MCF10A rereplic, SW480 rereplic, D3 antag)
Cc1cc(/C=N/NC(N)=O)c(C)n1-c1ccc(F)cc1	KB-V1 MDR tox inconclusive
CC(=O)N1N=C(c2ccc(Br)cc2)CC1c1ccc(Br)cc1 (centres undefined)	none (no result: MCF10A rereplic, SW480 rereplic)
COC(=O)CSc1[nH]c2cc(C)ccc2c1[N+](=O)[O-]	MCF10A rereplic inconclusive
Cc1ccc(Nc2nc(-c3ccc(O)c(O)c3)cs2)nc1	MCF10A rereplic inconclusive, SW480 rereplic inconclusive, KB-3-1 tox inconclusive
O=C(C[C@@H]1C/C=C\CC[C@H](Cc2ccc(F)cc2)C(=O)OC[C@@H](Cc2ccccc2)NC1=O)NCCO	none
COc1ccc(OCCN2CCC(C(=O)NC(c3ccc(F)cc3)c3ncccc3C)CC2)cc1 (centres undefined)	D3 antag -85 (no result: MCF10A rereplic, SW480 rereplic)
O=C(CCS(=O)(=O)c1ccc(F)cc1)Nc1nnc(-c2ccco2)o1	MCF10A rereplic inconclusive, SW480 rereplic 18µM
Cc1nc(SCC(=O)NCC2COc3ccccc3O2)c2c(C)c(C)sc2n1 (centres undefined)	MCF10A rereplic inconclusive, KB-3-1 tox inconclusive, DRD3 agonist 93.1
O=[N+]([O-])c1ccc(N/N=C/c2ccccc2)c(F)c1	MCF10A rereplic 5.8µM, SW480 rereplic inconclusive, KB-V1 MDR tox inconclusive
CCOc1cc(Br)c(C(=O)O)cc1OCC	none
CC(=O)OCCc1c2ccccc2c(CCCN(C)C)c2ccccc12	MCF10A rereplic 18µM, SW480 rereplic inconclusive
c1ccc(-c2cc(-c3ccc(N4CCOCC4)cc3)nc3ccccc23)cc1	MCF10A rereplic inconclusive, D3 antag inconclusive
Cc1ccc(S(=O)(=O)N/N=C\c2cc3c(cc2Br)OCO3)cc1	MCF10A rereplic 4.61µM, SW480 rereplic inconclusive
O=C(Nc1c(F)cccc1F)c1cnc(N2CCN(c3ccccn3)CC2)c2ccccc12	KB-3-1 tox inconclusive, KB-V1 MDR tox 10.3µM
COc1cc2nc(=S)n3[nH]c(COc4ccccc4C)nc3c2cc1OC	KB-3-1 tox inconclusive, KB-V1 MDR tox 0.92µM
CCN(CC)CCOc1ccc(Br)cc1	D3 antag -119
CCOC(=O)CCN(c1ccccc1)S(=O)(=O)c1ccc2[nH]c(=O)ccc2c1	KB-V1 MDR tox inconclusive (no result: MCF10A rereplic, SW480 rereplic, D3 antag)
Nc1cc(N)nc(SCCOc2ccccc2F)n1	KB-V1 MDR tox 23µM
COc1cc(C#N)ccc1OCC(=O)Nc1ccc(C)c(S(=O)(=O)N2CCOCC2)c1	KB-V1 MDR tox 8.2µM
COC(=O)c1ccccc1OCCN1CCCCCC1	D3 antag -57
Cn1cnc([N+](=O)[O-])c1S(=O)(=O)c1cccc(Cl)c1	MCF10A rereplic 3.7µM, SW480 rereplic 5.8µM, D3 antag -92, KB-3-1 tox inconclusive, KB-V1 MDR tox inconclusive
O=S(=O)(c1ccc(OCC(O)CN2CCc3ccccc3C2)cc1)N1CCOCC1 (centres undefined)	MCF10A rereplic inconclusive, D3 antag -57, KB-V1 MDR tox inconclusive
CC[C@H](C)[C@@H]1OC(=O)[C@@H](C)[C@@H](CC)NC(=O)[C@H](C)N(C)C(=O)C(C)(C)C(=O)C(C)NC(=O)[C@H](Cc2ccccc2)N(C)C(=O)[C@H](C(C)C)N(C)C(=O)CNC(=O)[C@H](CC(C)C)N(C)C(=O)CNC1=O (some centres undefined)	KB-3-1 tox 1.2µM (no result: MCF10A rereplic, SW480 rereplic)
O=C(c1cccs1)N(Cc1cccc(F)c1)C1CCS(=O)(=O)C1 (centres undefined)	none
COc1cccc(C(=O)NNC(=S)NC2CCCCC2)c1	KB-V1 MDR tox 23µM
COc1ccc(CN2CCN(Cc3cccc(Oc4ccccc4)c3)CC2)c(OC)c1OC	D3 antag -70, KB-3-1 tox inconclusive
O=C(N/N=C/c1ccc(F)cc1)c1c(O)c2ccccc2[nH]c1=O	MCF10A rereplic inconclusive, KB-3-1 tox inconclusive, KB-V1 MDR tox 10µM (no result: SW480 rereplic)
COc1ccccc1NC(=O)C1=C(C)Nc2nnnn2C1c1ccc(C(F)(F)F)cc1 (centres undefined)	none (no result: MCF10A rereplic, SW480 rereplic, D3 antag)
CCCNC(=O)CNC(=O)c1ccccc1OCC(=O)Nc1ccc(Br)cc1	none (no result: MCF10A rereplic, SW480 rereplic, D3 antag, DRD3 agonist)
CCc1cccc(NC(=O)Cn2cc(C=O)c3ccccc32)c1	KB-3-1 tox inconclusive, KB-V1 MDR tox 20.6µM
C=C(C)c1cccc(C(C)(C)NC(=O)Nc2ccc(OC)cc2)c1	none
Cc1cc(C)n(-c2nc(SCCN(C)C)c3c4c(sc3n2)CCCC4)n1	MCF10A rereplic inconclusive, SW480 rereplic inconclusive, D3 antag -71.0
O=Cc1[nH]c2ccccc2c1N(C(=O)CCl)c1ccc([N+](=O)[O-])cc1	MCF10A rereplic inconclusive, SW480 rereplic inconclusive
COc1ccc(CN2CCN(Cc3c[nH]c4ccccc34)CC2)cc1OC	D3 antag -52 (no result: MCF10A rereplic, SW480 rereplic)
CCOC(=O)c1c(-c2ccccc2)nnn1-c1nc(OCC)nc(N2CCCCC2)n1	MCF10A rereplic 15µM, KB-3-1 tox inconclusive, KB-V1 MDR tox 21µM
Cc1ccc2[nH]c(=O)c(CN(C(=O)c3cccs3)c3ccccc3)cc2c1	KB-3-1 tox inconclusive, KB-V1 MDR tox 3.3µM
O=C(Nc1cccc(S(=O)(=O)N2CCOCC2)c1)C1COc2ccccc2O1 (centres undefined)	none
COc1cccc(OCCCCN2CC(C)OC(C)C2)c1 (centres undefined)	D3 antag -87
COc1cccc(N2CC(NC(=O)C3CC3)CC2=O)c1 (centres undefined)	none (no result: MCF10A rereplic, SW480 rereplic, D3 antag, KB-3-1 tox, KB-V1 MDR tox)
